# According to PubChem BioAssay:
# The source made the active and inactive calls.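 The calls were made as follows, unless noted: active = viability at or below 30% in both replicate assays; inconclusive = viability at or below 30% in just one of the two assays; inactive = the rest.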
# Tests used:
# [1] = reducers of endogenous Her2 protein level, primary screen, SKBR3 breast tumor cells, AlphaScreen, ATP viability (AID 461;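 active = Her2 level under about 52% in both replicate screens, with viability over 70% of control, limit read from the data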;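 as to Her2 level: lower value means less Her2 protein in the cells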;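 as to viability: percent of carrier control wells set as 100% viability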); conditions: 18-24 h, measured here: SKBR3 viability, ATP luminescence, at 10 µM
# [2] = target: Receptor tyrosine-protein kinase erbB-2 (Homo sapiens) (UniProt P04626); assay: as above; conditions: 18-24 h, at 10 µM, stronger effect = lower value
# Receptor tyrosine-protein kinase erbB-2 (Homo sapiens), sequence (P04626 whole entry, looked up): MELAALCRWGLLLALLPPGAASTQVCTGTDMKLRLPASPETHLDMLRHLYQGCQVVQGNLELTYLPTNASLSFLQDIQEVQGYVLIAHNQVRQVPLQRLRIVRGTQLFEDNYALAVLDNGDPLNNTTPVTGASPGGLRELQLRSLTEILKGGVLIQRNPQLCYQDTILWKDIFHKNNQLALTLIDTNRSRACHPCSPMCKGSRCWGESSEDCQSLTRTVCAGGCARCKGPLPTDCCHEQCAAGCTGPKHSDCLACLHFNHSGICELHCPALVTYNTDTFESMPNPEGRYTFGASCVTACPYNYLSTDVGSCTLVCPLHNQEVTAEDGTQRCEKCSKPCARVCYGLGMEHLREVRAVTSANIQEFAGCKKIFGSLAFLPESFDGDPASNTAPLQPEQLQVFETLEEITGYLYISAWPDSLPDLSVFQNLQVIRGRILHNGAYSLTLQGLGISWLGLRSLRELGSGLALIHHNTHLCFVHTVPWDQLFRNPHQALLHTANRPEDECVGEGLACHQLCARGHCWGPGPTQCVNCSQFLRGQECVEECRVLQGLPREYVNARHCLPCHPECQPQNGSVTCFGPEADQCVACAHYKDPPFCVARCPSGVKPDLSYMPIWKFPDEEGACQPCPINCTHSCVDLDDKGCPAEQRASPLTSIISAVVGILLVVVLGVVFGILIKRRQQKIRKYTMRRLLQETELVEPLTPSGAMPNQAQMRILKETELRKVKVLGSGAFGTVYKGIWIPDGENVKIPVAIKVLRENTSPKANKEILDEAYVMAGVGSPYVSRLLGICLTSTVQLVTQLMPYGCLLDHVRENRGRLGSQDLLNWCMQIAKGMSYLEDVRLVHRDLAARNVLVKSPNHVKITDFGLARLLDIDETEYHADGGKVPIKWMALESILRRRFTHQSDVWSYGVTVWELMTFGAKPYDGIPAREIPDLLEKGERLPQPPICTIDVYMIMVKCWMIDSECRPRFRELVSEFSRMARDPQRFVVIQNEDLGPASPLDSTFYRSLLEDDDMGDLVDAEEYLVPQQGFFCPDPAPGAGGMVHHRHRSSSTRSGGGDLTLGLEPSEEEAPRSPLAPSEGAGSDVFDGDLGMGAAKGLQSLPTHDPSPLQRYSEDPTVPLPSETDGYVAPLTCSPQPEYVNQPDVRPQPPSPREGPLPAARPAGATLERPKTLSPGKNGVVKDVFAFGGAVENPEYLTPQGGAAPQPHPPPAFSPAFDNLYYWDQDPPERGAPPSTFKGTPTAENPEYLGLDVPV
# [3] = SK-BR-3 cell growth inhibitors, pilot screen, 24 h, human (AID 572;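 active = viability at or below 10% of carrier control in both of two separate runs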;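 also: compound exposure lasted between 18 and 24 h rather than exactly 24 h; 100% = carrier-treated control wells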); conditions: SK-BR-3 viability, CellTiter-Glo luminescence, at 10 µM, stronger effect = lower value
# [4] = HUVEC growth inhibition – cell-based, human, primary screen (AID 575); conditions: HUVEC proliferation, CellTiter-Glo luminescence, 72 h; at 10 µM; stronger effect = lower value;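 also: 100% = median of untreated cell wells with 0.1% DMSO on each plate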
# [5] = growth inhibitors of H69AR lung tumor, primary screen, human, duplicate replicates (AID 580;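 active = viability at or under a set limit in both replicates, limit being median viability minus 3 SD, cut at about 48% in these data, passing the limit was not always enough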;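 also: 100% = mean luminescence of untreated wells and 0% = no signal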); conditions: H69AR lung tumor cells viability, ATP luminescence, 72 h; at 10 µM; stronger effect = lower value
# [6] = reversal of MRP1-mediated doxorubicin resistance, pilot screen, H69AR cells, doxorubicin co-treatment (AID 601;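 active = viability loss from added drug above about 55%, and viability with drug at most 40%, in both replicates, limit read from the data, passing the limit was not always enough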); conditions: CellTiter-Glo, 72 h, at 10 µM; for differential viability (reversal): stronger effect = higher value
# [7] = 384-well plate pilot, post-Golgi transport modulator project, inhibition of yeast transport mutant growth (AID 636; in the data active = inhibition above about 31%); conditions: absorbance 615 nm, about 18 h, stronger effect = higher value
# [8] = growth suppression of yeast trafficking mutant, preliminary HTS, modulators of trafficking downstream of Golgi apparatus project, 1536-format plate, OD 615 nm (AID 637; in the data active = inhibition above about 30%); conditions: yeast transport mutant growth, absorbance 615 nm, 18 h; stronger effect = higher value
# [9] = H69AR cells + 2 uM doxorubicin, measured here: viability with 2 uM doxorubicin, stronger effect = lower value
# [10] = H69AR cells, compound alone cytotoxicity
Structure (SMILES),viability [1] [%],Her2 level [2],viability [3],viability [4],viability [5],differential viability (reversal) ([6]; H69AR cells + 2 uM doxorubicin),"viability [6, 9] [%]","viability [6, 10] [%]",inhibition [7],inhibition [8]
CCOC(=O)N1CCN(c2cc3[nH]c(=S)[nH]c3cc2F)CC1,112,83% (inactive),112% (inactive),100% (inactive),89.7% (inactive),-6.7% (inactive),96.4,89.7,-7.2% (inactive),-2.58% (inactive)
O=C(NC1CCCCC1)C(c1ccco1)N(Cc1cccnc1)C(=O)C1COc2ccccc2O1 (stereo not given),100,84.5% (inactive),100% (inactive),91.4% (inactive),81.1% (inactive),-7.03% (inactive),88.1,81.1,-2.24% (inactive),2.13% (inactive)
O=C1CC(c2ccsc2)c2cc3c(cc2N1)OCCO3 (stereo not given),103,98.5% (inactive),103% (inactive),67.6% (inactive),26.9% (active),-33.3% (inactive),60.2,26.9,-2.93% (inactive),-5.25% (inactive)
COc1ccc(S(=O)(=O)Cc2ccc(C(=O)N3CCN(Cc4ccccc4)CC3)o2)cc1,86.5,102% (inactive),86.5% (inactive),95% (inactive),84.9% (inactive),-0.78% (inactive),85.6,84.9,-1.41% (inactive),0.5% (inactive)
O=C(CCCn1c(=S)[nH]c2cc3c(cc2c1=O)OCO3)N1CCN(c2ccccc2F)CC1,77,95% (inactive),77% (inactive),68% (inactive),83.7% (inactive),-9.88% (inactive),93.6,83.7,-4.32% (inactive),-2.95% (inactive)
Nn1cc(-c2ccccc2)nc1SCC(=O)N1CCN(S(=O)(=O)c2ccccc2)CC1,77,96% (inactive),77% (inactive),90.5% (inactive),101% (inactive),-0.4% (inactive),102,101,0.91% (inactive),-6.56% (inactive)
Cc1ccc(C2CC(c3cccc(Br)c3)Nc3nnnn32)cc1 (stereo not given),92.5,79.5% (inactive),92.5% (inactive),56.7% (inactive),91.7% (inactive),6.65% (inactive),85,91.7,-2.11% (inactive),0.16% (inactive)
CCOc1ccc(N(CC(=O)NCC2CCCO2)S(=O)(=O)c2ccc(OC)c(OC)c2)cc1 (stereo not given),105,98.5% (inactive),105% (inactive),118% (inactive),116% (inactive),19.2% (inactive),96.3,116,-4% (inactive),-5.97% (inactive)
COc1ccccc1-c1cc(C(=O)Nc2cc(C)nn2-c2ccccc2)no1,89,81.5% (inactive),89% (inactive),61% (inactive),15.5% (active),-33.6% (inactive),49.1,15.5,7.84% (inactive),-3.11% (inactive)
Cc1ccc(-c2nnc(SCC(=O)N3CC(C)CC(C)C3)o2)cc1C (stereo not given),97,106% (inactive),97% (inactive),71.4% (inactive),90.7% (inactive),-2.04% (inactive),92.7,90.7,-2.13% (inactive),-4.75% (inactive)
CC(=O)N(CCc1ccccc1C)Cc1cc2cc3c(cc2[nH]c1=O)OCO3,99,85.5% (inactive),99% (inactive),90.1% (inactive),91.2% (inactive),-2.76% (inactive),93.9,91.2,-2.03% (inactive),4.44% (inactive)
CC1CCN(c2oc(-c3cccc4ccccc34)nc2C#N)CC1,104,72.5% (inactive),104% (inactive),81.7% (inactive),91.7% (inactive),9.42% (inactive),82.3,91.7,-5.53% (inactive),-7.33% (inactive)
CCOc1cc(C2/C(=C(/O)c3ccc(OC(C)C)cc3)C(=O)C(=O)N2CCCOC)ccc1O (stereo not given),91.5,83.5% (inactive),91.5% (inactive),103% (inactive),99.1% (inactive),1.7% (inactive),97.4,99.1,1.82% (inactive),3.17% (inactive)
CCCCn1c(SCC(=O)NCc2ccccc2)nc2ccc(N3CCOCC3)cc2c1=O,80,89.5% (inactive),80% (inactive),98.1% (inactive),74% (inactive),-5.76% (inactive),79.8,74,-1.22% (inactive),1.8% (inactive)
CCOc1cc(NC(=O)c2ccccn2)c(OCC)cc1NC(=O)CC(C)C,74,102% (inactive),74% (inactive),63.1% (inactive),89% (inactive),-6.29% (inactive),95.2,89,1.2% (inactive),-6.23% (inactive)
c1ccc(-c2csc(N3CCCCCC3)n2)cc1,91.5,104% (inactive),91.5% (inactive),104% (inactive),100% (inactive),14.9% (inactive),85.6,100,-0.27% (inactive),-4.35% (inactive)
